# Shown is part of a subset that was picked to be rich in hits.
# mHTT CaM bind: mutant huntingtin-calmodulin interaction inhibitors – biochemical, AlphaScreen, primary screen; P42858; AlphaScreen His-mHTT/GST-CaM binding, luminescence; inhibition, % at 15 µM; 190,000 tested, 3.6% active;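 note: 0% = both proteins with DMSO and 100% = one protein alone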
# Pf apPOL block: Pf-apPOL inhibitors, biochemical, fluorescence | AID 1794808, 2022 | Plasmodium falciparum apicoplast DNA polymerase (apPOL) | inhibition, % at 10 µM | Recombinant Pf-apPOL, molecular beacon fluorescence, 1.5 h | 210,000 tested, 0.25% active
# The depositor's hits bear a star; i = inactive; x = no result given. Cut-off read from the data, not from the text of the source: active = inhibition above about 50%; inactive = the rest.
SMILES,mHTT CaM bind,Pf apPOL block
Cc1ccc(N=Cc2ccc(Cl)c(Cl)c2)c(O)c1,13,-16
O=C(CC1c2ccccc2C=C(c2ccsc2)N1c1ccc(-c2cccnc2)cc1)C1CC1 (centres undefined),84*,-6
COc1ccc(CCNC(C)=O)cc1,-6,0
Cc1cc(F)ccc1NC(=O)c1cc2n(n1)CCCN(Cc1ccc(F)cc1)C2=O,3,1
CC1CCN(C(=O)c2c[nH]c3ccc(S(=O)(=O)N4CCC5(CC4)OCCO5)cc3c2=O)CC1,2,-6
O=c1[nH]c2ccc(Br)cc2c(-c2ccccc2)c1C1=NNC(c2ccco2)C1 (centres undefined),100*,-2
NS(=O)(=O)c1ccc(NC(=O)c2ccc(F)cc2)cc1,2,-1
O=C(NC(Nc1ccccc1)C(Cl)(Cl)Cl)c1cc([N+](=O)[O-])cc([N+](=O)[O-])c1 (centres undefined),59*,2
CCn1cnc2ccc(-c3noc(-c4cccc(OC)c4)n3)cc21,76*,0
COc1ccc(CNC(=O)C2CCCN(c3ncccc3-c3noc(C4CCC4)n3)C2)cc1 (centres undefined),9,-2
Cn1c(C(=O)NCCN2CCCCC2)cc2c1CCN(Cc1cccc(F)c1)C2,49,4
CS(=O)(=O)c1ccc(C(=O)Nc2cccc([N+](=O)[O-])c2)cc1,-17,4
CN(C)/C=C1\C(=O)N(c2ccc([N+](=O)[O-])cc2)N=C1c1ccccc1,25,59*
Cc1cc(C)cc(C(=O)Nc2cnc(N3CCOCC3)nc2)c1,-7,1
CCc1ccccc1NC(=O)C1CC(c2cccc(OC)c2)=NO1 (centres undefined),-8,-11
CCc1ccc2c(c1)C1(NN=C(c3ccc(C)cc3)S1)C(=O)N2 (centres undefined),100*,2
O=C(COc1ccc(F)cc1)N1CCCC2(C1)Nc1ccccc1NC2=NC1CCCC1 (centres undefined),86*,-4
COc1cc(C=C2Oc3c(ccc(O)c3CN3CCCCC3)C2=O)cc(OC)c1OC,9,-20
COc1ccc(OC)c(NC(=O)c2c(N)sc3c2CCC3)c1,41,-10
Cc1ccc(N=C2NC(=O)C(CC(=O)Nc3ccccc3)S2)cc1 (centres undefined),-4,-4
Cn1cc(CNC(=O)c2c(NC(=O)CCn3cc(Cl)c([N+](=O)[O-])n3)cnn2C)cn1,4,x
CCc1cc2c(=O)c(-c3nc4ccccc4n3C)c(C(C)C)oc2cc1O,2,-5
Nc1ccc2[nH]c3ccccc3c2c1,99*,6
Cc1ccc(S(=O)(=O)N(C)C2CC(C)(C)N(C)C(C)(C)C2)cc1,-6,0
Brc1cc2c(cc1[C@H]1Nc3ccccc3[C@H]3C=CC[C@H]31)OCO2,x,6
SMILES,mHTT CaM bind,Pf apPOL block
Cc1ccc(C(=O)NCc2ccco2)cc1Cl,11,-9
CCOc1cccc(N2C(=O)NC(=O)/C(=C\c3ccc(Oc4ccc([N+](=O)[O-])cn4)cc3)C2=O)c1,50*,-7
C=CCOc1ccc(/C=C2/SC(=Nc3cccc(C(=O)O)c3)NC2=O)cc1OC,58*,-5
Cc1oc(C2CCN(C(=O)c3ccc(C(F)(F)F)cc3)CC2)nc1C(=O)N1CCCC1,51*,-3
CCCCOCC(O)C[N+]1(Cc2ccccc2)CCOCC1 (centres undefined),-5,-2
CCN(CC)CCC(c1ccc(N(C)C)cc1)c1c(OC)cc(OC)c2c(-c3ccccc3)cc(=O)oc12 (centres undefined),100*,-6
CCCNC(=O)Cn1cccc1-c1nc(-c2ccc(C)cc2)cs1,3,-5
CSc1nnc2c(n1)OC(c1ccc(Br)s1)N(C(C)=O)c1ccccc1-2 (centres undefined),71*,5
COc1ccc(-c2c(O)c3ccc(O)cc3oc2=O)cc1OC,-1,4
O=C(C1CCCN(c2nnc3ccccn23)C1)N1CCCCC1 (centres undefined),-4,-3
CCC(=O)N1CCCC1c1nc2cc(-c3cccc(F)c3)ccc2o1 (centres undefined),41,-4
O=C(Nc1cccc(Cl)c1)N1CCN(c2ccc(F)cc2)CC1,8,0
NS(=O)(=O)c1ccc(NC(NC(=O)c2cccc([N+](=O)[O-])c2)C(Cl)(Cl)Cl)cc1 (centres undefined),29,-4
CC12CCC(CC1N)C2 (centres undefined),54*,22
O=C(Oc1ccc2c(c1)OC(=Cc1ccco1)C2=O)c1cccs1,58*,36
N/C(=N\OC(=O)c1cccc(Br)c1)c1cccnc1,i,0
COCCCNC(=O)CC1CCN(C(=O)c2sc(-c3ccccc3)nc2C)CC1,-1,3
O=C(Nc1cc(Cl)ccc1O)C(c1ccccc1)c1ccccc1,16,3
Cc1ccc(C)c(N2C(=O)C3C4C=CC(O4)C3C2=O)c1 (centres undefined),-6,-1
CCN1CCN(Cc2c(O)ccc3c2OC(=Cc2cccc(OC)c2)C3=O)CC1,13,-20
CCC(=O)N(C)CC(=O)N1N=C(c2ccc(C)c(C)c2)CC1c1ccccc1 (centres undefined),56*,1
O=S(=O)(NCc1ccco1)c1ccc2[nH]c3c(c2c1)CCCCC3,87*,-4
CC(=O)c1c(C)oc2c1c1c(c3ccccc32)OCN(C2CCCCC2)C1,6,1
COc1ccc(NC(=O)c2noc3c2CCCC3)cc1,-8,-2
COc1cc(NC(=O)Cn2cnc([N+](=O)[O-])n2)cc([N+](=O)[O-])c1,3,2
SMILES,mHTT CaM bind,Pf apPOL block
Cc1ccc(-n2[nH]c(=O)c(C=c3c(C)c(C#N)c4nc5ccccc5n4c3=O)c2O)cc1C,46,-5
O=C(O)CCCN1C(=O)CC(N2C(=O)C(=CC=Cc3ccccc3)SC2=S)C1=O (centres undefined),54*,-67
COc1ccc(C(O)(C#Cc2ccccc2)c2ccccc2)cc1 (centres undefined),60*,-2
Cc1cc(C)cc(NC(=O)Cc2nc(-c3ccccc3)n[nH]2)c1,-6,-2
COc1ccc(OC)c(NC(=O)N2CCc3nc[nH]c3C2)c1,19,0
CC(=O)NC(c1ccc(Cl)cc1Cl)c1ccc2cccnc2c1O (centres undefined),100*,2
O=C(c1cn(-c2ccc(Cl)cc2)nn1)N1CCCCC1,-5,-5
Cc1cc(C)cc(-n2ccnc(NC(=O)c3ccccn3)c2=O)c1,74*,-16
Cc1c(CC(Cl)(Cl)Cl)c2c(n1-c1ccccc1[N+](=O)[O-])CCCC2=O,33,-6
CCCCC1C(=O)N(c2ccccc2)N(c2ccccc2)C1=O,x,5
O=C(NC1CC1)c1cc(-c2ccccc2)ns1,-13,-4
Cc1nc(CCNC(=O)C2CCCN2S(=O)(=O)c2ccccc2F)cs1 (centres undefined),2,-4
O=C(C1CCN(Cc2ccccc2)CC1)N1CCOCC1,-2,-3

# Source: PubChem
